Assay outcomes (PubChem BioAssay)
Rows were chosen to be rich in hits. Some 6.9% of all compounds tested hit in one or more screens of this group.
BAZ2B block = qHTS Assay for Inhibitors of BAZ2B | Bromodomain adjacent to zinc finger domain protein 2B (Homo sapiens), Q9UIF8 | AlphaScreen BAZ2B-H3K14Ac peptide displacement | Potency, µM (doses to about 114 µM), inactives show top-dose activity change, negative = inhibition, most hits filed as inhibitors | actives 4.4% (n = 360,000) | AID 504333, 2011; further: on the % scale 0 is the no-effect control and ±100 the full control effect; nearly all actives have a fitted effect of over 60% in size
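Complex of BAZ2B and biotin-H3K14Ac (50 nM apiece) forms over 30 min at RT, then faces library compounds up to 110 uM for another 30 min; AlphaScreen beads added, 20 min dark incubation, luminescence read.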
HP1b binding inh = HTS for Inhibitors of HP1-beta Chromodomain Interactions with Methylated Histone Tails. AlphaScreen HP1-beta / biotin-H3K9me3 peptide binding. Chromobox protein homolog 1 (Homo sapiens), P83916. actives 0.56% (n = 390,000). Potency, µM (series often up to 114 µM), for the others: top-dose activity change, negative = inhibition, most hits filed as inhibitors; further: nearly all actives have a fitted effect of over 70% in size
Target sequence (P83916 whole entry, looked up): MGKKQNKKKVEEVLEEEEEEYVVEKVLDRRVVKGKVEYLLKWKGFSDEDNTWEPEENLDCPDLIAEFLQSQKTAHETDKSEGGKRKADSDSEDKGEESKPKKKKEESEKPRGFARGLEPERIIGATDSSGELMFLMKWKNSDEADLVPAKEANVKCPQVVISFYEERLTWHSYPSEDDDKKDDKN
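Compound inhibition of the preformed complex between 50 nM HP1-beta and 50 nM biotinylated H3K9me3 peptide was read by AlphaScreen. Buffer was PBS pH 7.4 with 0.01% Tween-20. Incubations ran 30 min at room temperature, with 10 ug/mL donor/acceptor beads.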
L3MBTL1 inh = qHTS Assay for the Inhibitors of L3MBTL1. Potency, µM (doses to about 57.1 µM), for inactives: top-dose activity, negative = inhibition, usual class: inhibitors. Lethal(3)malignant brain tumor-like protein 1 (Homo sapiens), Q9Y468. AlphaScreen L3MBTL1–H3K9me1 peptide binding. actives 0.66% (n = 230,000); further: on the % scale 0 is the no-effect control and ±100 the full control effect; nearly all actives have a fitted effect of over 60% in size
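L3MBTL1 (50 nM) pre-complexed 30 min with biotinylated H3(1-15)K9me1 peptide (75 nM), then compounds added for 30 min at room temperature; AlphaScreen streptavidin donor/nickel chelate acceptor beads (10 ug/mL final) read after 30 min dark incubation.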
PLK1 PBD inh = qHTS for Inhibitors of PLK1-PDB (polo-like kinase 1 - polo-box domain): Primary Screen; Plk1 PBD binding of FITC phosphopeptide, fluorescence polarization; Potency, µM, for the others: max response, negative = inhibition, most hits filed as inhibitors; actives 2.8% (n = 360,000); AID 720504, 2013; further: series mostly up to about 57 µM; on the % scale 0 is the no-effect control and ±100 the full control effect; nearly all actives have a fitted effect of over 65% in size
VDR inhibitor = Inhibitors of the vitamin D receptor (VDR): qHTS; VDR-SRC2-3 peptide fluorescence polarization, 2 h; AID 504847, 2011; actives 0.93% (n = 400,000); Potency, µM, for inactives: max response, negative = inhibition, usual class: inhibitors; Vitamin D3 receptor (Homo sapiens), P11473; further: on the % scale 0 is the no-effect control and ±100 the full control effect
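Inhibition of the VDR/SRC2-3 peptide interaction is quantified by fluorescence polarization. Compounds (23 nl, pintool) incubate with the reagents for 2 hours at ambient room temperature.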
JMJD2A Tudor = qHTS Assay for Inhibitors of JMJD2A-Tudor Domain. AlphaScreen JMJD2A-Tudor / H3K4me3 peptide binding. Lysine-specific demethylase 4A (Homo sapiens), O75164. Potency, µM (titrated, usually from 114 µM), inactives show at the highest dose activity change, negative = inhibition, hits mostly inhibitors. actives 4.4% (n = 390,000); further: on the % scale 0 is the no-effect control and ±100 the full control effect; nearly all actives have a fitted effect of over 50% in size
An asterisk follows results filed as active; ? = inconclusive; nt = no result given; [ ] = dose if it differs, or a comment. The call rests on the fitted dose curve; in most records, active means well fitted curve in the direction sought with a large enough effect; inconclusive means small, poorly fitted or top-dose-only effect, or another doubt; inactive means no such curve, though single readings can be large; an effect the other way counts as inactive or inconclusive. Potency means the concentration at half of the fitted maximal effect.

SMILES | BAZ2B block | HP1b binding inh | L3MBTL1 inh | PLK1 PBD inh | VDR inhibitor | JMJD2A Tudor
COc1ccc(CCNC(=O)CC(Cc2ccc(C)cc2)C(=O)O)cc1OC (stereo not drawn) | 0% | 11% | nt | 24µM* | -30% | -18%
CCCc1cc(=O)[nH]c(SCC(=O)N2CCCc3ccccc32)n1 | 1% | -9% | -6% | 21µM* | -14% | ?
O=C(O)/C(=C\c1ccccc1OC(F)F)c1ccc(-c2ccccc2)cc1 | ? | 22% | nt | ? | -9% | -13%
CN(C)c1ccc(C(CNS(=O)(=O)c2ccc(Br)cc2)N2CCCC2)cc1 (stereo not drawn) | 35µM* | ? | nt | nt | 4% | 45µM*
CC1(OC(=O)CCc2ccccc2)C(=O)C=C2C=C(c3ccc(C#N)cc3)N(C3CCCCC3)C=C2C1=O (stereo not drawn) | ? | -8% | nt | -15% | ? | ?
O=C(COC(=O)CC1CC2CCC1C2)Nc1cccc(S(=O)(=O)NC2=NCCCCC2)c1 (stereo not drawn) | nt | -22% | nt | 21µM* | ? | ?
CCN(CC)CCn1c(NCc2cccc(OC)c2)nc2ccccc21 | -22% | 16% | nt | -6% | 1% | -24%
COc1cc(Cl)c(C)cc1NC(c1ccccc1)c1nnc(-c2ccccc2Cl)o1 (stereo not drawn) | -21% | 16% | nt | nt | -3% | -13%
CN(C)C(=O)CN1C(=O)c2cccc3cccc1c23 | 25% | 35% | 33% | 2% | 6% | 1%
Cc1ccc(C(=O)N/N=C/c2cccc(OC(=O)/C=C/c3ccco3)c2)cn1 | 50µM* | ? | 32µM* | 27µM* | -12% | -4%[11.4 µM]
O=C(Cc1ccc(NC(=O)N2CCSc3ncccc32)cc1)NCCc1ccccc1 | -6% | 16% | nt | nt | 5% | -2%
COc1ccccc1N(O)C1CC(=O)N(c2ccc(F)cc2)C1=O (stereo not drawn) | ? | -32% | -26% | 5.3µM* | ? | ?
O=S(=O)(Cc1nnnn1-c1ccccc1)c1ccc(Cl)cc1 | 9% | 22% | nt | 2% | -17% | -8%
Cc1cccc(NC(=O)Cn2c(=O)n(Cc3ccccc3)c(=O)c3sc4ccccc4c32)c1 | 10% | 15% | nt | nt | -8% | -6%
Nc1c(Cl)cc(N=Nc2ccccc2)cc1Cl | nt | ? | nt | -4% | 4% | 14µM*
